Measurements as given in PubChem BioAssay (EPA / NIEHS).
Inconclusive results are not listed. Calls of active or inactive are those of the source. Rule for the calls, unless noted: active = hit-call score of the fitted dose curve at least 0.9, where 1 is the maximum; inactive = score below 0.9.

Legend:
[1] = read-out: solute carrier (SLCO1B1), SLCO1B1 (gene 10599); assay: LTEA_HepaRG_SLCO1B1: Life Technologies and Expression Analysis (LTEA) Assay for solute carrier (SLCO1B1) using HepaRG (AID 2283530); conditions: mRNA level, 48 h; actives raise or lower the signal
Method in brief: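 Gain or loss of SLCO1B1 mRNA is fitted against the 0.5% DMSO vehicle in human HepaRG liver cells treated 48 h at up to 100 uM in half-log steps. Expression comes from qRT-PCR normalized to endogenous controls.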

[2] = read-out: sulfotransferase 2A1 (SULT2A1), SULT2A1 (gene 6822); assay: LTEA_HepaRG_SULT2A1: Life Technologies and Expression Analysis (LTEA) Assay for sulfotransferase 2A1 (SULT2A1) using HepaRG (AID 2283531); conditions: mRNA level, 48 h; actives raise or lower the signal
Method in brief: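 Cells were plated and cultured 48 h, switched to serum-free induction medium, then dosed in duplicate for 48 h (8 concentrations, max 100 uM). RNA was isolated and SULT2A1 expression measured by qRT-PCR; gain or loss of signal fitted relative to DMSO.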

[3] = read-out: Transforming Growth Factor (TGFA), TGFA (gene 7039); assay: LTEA_HepaRG_TGFA: Life Technologies and Expression Analysis (LTEA) Assay for Transforming Growth Factor (TGFA) using HepaRG (AID 2283532); conditions: mRNA level, 48 h; actives raise or lower the signal
Method in brief: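 Differentiated HepaRG cells exposed 48 hours in serum-free induction medium, 0.5% DMSO vehicle, 8-point half-log series from 100 uM, in duplicate. TGFA mRNA by TaqMan qRT-PCR, normalised to ACTB, GAPDH, POLR2A; bidirectional fit versus DMSO.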

TIMP1, TIMP1 (gene 7076) = assay: LTEA_HepaRG_TIMP1: Life Technologies and Expression Analysis (LTEA) Assay for TIMP1 using HepaRG (AID 2283534); conditions: mRNA level, 48 h; actives raise or lower the signal;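 note: TaqMan qRT-PCR signal normalized to ACTB GAPDH and POLR2A housekeeping genes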
Method in brief: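 We dosed human liver HepaRG cultures for 48 hours with up to 100 uM test chemical and measured TIMP1 expression by qRT-PCR. Activity in either direction is fitted relative to the 0.5% DMSO vehicle.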

[4] = read-out: Tumor necrosis factor receptor 1 (TNFRSF1A), TNFRSF1A (gene 7132); assay: LTEA_HepaRG_TNFRSF1A: Life Technologies and Expression Analysis (LTEA) Assay for Tumor necrosis factor receptor 1 (TNFRSF1A) using HepaRG (AID 2283535); conditions: mRNA level, 48 h; actives raise or lower the signal
Method in brief: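 Expression of TNFRSF1A in human HepaRG liver cells was measured by qRT-PCR 48 h after chemical dosing (maximum 100 uM). Bidirectional curve fitting used 0.5% DMSO as baseline.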

[5] = read-out: Thyroid Hormone Responsive (THRSP), THRSP (gene 7069); assay: LTEA_HepaRG_THRSP: Life Technologies and Expression Analysis (LTEA) Assay for Thyroid Hormone Responsive (THRSP) using HepaRG (AID 2283536); conditions: mRNA level, 48 h; actives raise or lower the signal
Method in brief: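 Differentiated HepaRG cells treated 48 h in serum-free induction medium with 8 half-log concentrations up to 100 uM (0.5% DMSO), duplicates. THRSP mRNA by TaqMan qRT-PCR normalised to ACTB, GAPDH, POLR2A; bidirectional fit versus DMSO.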

[6] = read-out: Cellular tumor antigen p53 (Homo sapiens) (UniProt P04637); assay: LTEA_HepaRG_TP53: Life Technologies and Expression Analysis (LTEA) Assay for Tumor Protein P53 (TP53) using HepaRG (AID 2283537); conditions: mRNA level, 48 h; actives raise or lower the signal
Method in brief: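 TP53 transcript measured by qRT-PCR, normalized to three housekeeping genes, after 48 h treatment of human HepaRG cultures with chemicals from 100 uM downward in half-log steps (0.5% DMSO vehicle, serum-free induction medium). Up- or down-regulation fitted against DMSO.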

[7] = read-out: UDP glucuronosyltransferase (UGT1A1), UGT1A1 (gene 54658); assay: LTEA_HepaRG_UGT1A1: Life Technologies and Expression Analysis (LTEA) Assay for UDP glucuronosyltransferase (UGT1A1) using HepaRG (AID 2283538); conditions: mRNA level, 48 h; actives raise or lower the signal
Method in brief: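 HepaRG cells, 0.5% DMSO vehicle, 48 h exposure in serum-free induction medium to 8-point half-log series topping at 100 uM, in duplicate. UGT1A1 mRNA by Fluidigm qRT-PCR, normalized to ACTB/GAPDH/POLR2A; bidirectional fit versus DMSO.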

[8] = read-out: UDP glucuronosyltransferase (UGT1A6), UGT1A6 (gene 54578); assay: LTEA_HepaRG_UGT1A6: Life Technologies and Expression Analysis (LTEA) Assay for UDP glucuronosyltransferase (UGT1A6) using HepaRG (AID 2283539); conditions: mRNA level, 48 h; actives raise or lower the signal
Method in brief: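 Endpoint is UGT1A6 transcript induction or loss in a human liver cell line, quantified by TaqMan qRT-PCR 48 h after dosing. Concentrations ran from 100 uM downward in half-log steps in 0.5% DMSO; activity was fitted in both directions versus vehicle.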

[9] = read-out: X-box binding protein 1 (XBP1), XBP1 (gene 7494); assay: LTEA_HepaRG_XBP1: Life Technologies and Expression Analysis (LTEA) Assay for X-box binding protein 1 (XBP1) using HepaRG (AID 2283540); conditions: mRNA level, 48 h; actives raise or lower the signal
Method in brief: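 Human HepaRG monolayers receive test chemical for 48 h across an eight-point half-log series starting at 100 uM. XBP1 mRNA gain or loss is scored against DMSO by qRT-PCR.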

[10] = LTEA_HepaRG_LDH_cytotoxicity: Cytotoxicity Assessment in the Life Technologies and Expression Analysis (LTEA) Assay (AID 2283563; active = hit-call score of the fitted dose curve at least 0.9, where 1 is the maximum)
Method in brief: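 Human HepaRG hepatic cells are treated with test chemicals for 48 h at up to 100 uM in 0.5% DMSO. Cytotoxicity is scored from medium LDH against the vehicle control.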

[11] = ATG_XTT_Cytotoxicity: Cytotoxicity Assessment in the Attagene TRANS-FACTORIAL HepG2 Assay (AID 2283584; active = hit-call score of the fitted dose curve at least 0.9, where 1 is the maximum)
Method in brief: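 Transfect HepG2 with GAL4-UAS reporter units, dose compound, incubate 24 h, then measure viable cell number by XTT. Fit concentration response against DMSO baseline.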

[12] = TOX21_p53_BLA_p2_viability: Viability Assessment in the Tox21 HCT-116 p53 Agonism Beta-lactamase Assay, Phase 2 (AID 2283591; active = hit-call score of the fitted dose curve at least 0.9, where 1 is the maximum;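 note: actives lower the ATP signal meaning cytotoxicity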)
Method in brief: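 HCT116 p53-bla cells, 4000/well, dosed after 5 h plating (217-fold dilution of DMSO stocks) and incubated 16 h at 37C. Viability taken as cellular ATP by CellTiter-Glo luminescence after 30 min RT; signal loss marks cytotoxicity.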

[13] = TOX21_p53_BLA_p3_viability: Viability Assessment in the Tox21 HCT-116 p53 Agonism Beta-lactamase Assay, Phase 3 (AID 2283593; active = hit-call score of the fitted dose curve at least 0.9, where 1 is the maximum;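 note: cells exposed to compound for 16 h before reading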)
Method in brief: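 HCT116 cells, 4000/well, dosed 5 h after plating by pin transfer (217-fold dilution from DMSO stock) and incubated 16 h at 37C, 5% CO2. Viability read as ATP luminescence with CellTiter-Glo after 30 min at room temperature.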

[14] = biological target: Cellular tumor antigen p53 (Homo sapiens) (UniProt P04637); assay: TOX21_p53_BLA_p3_ratio: Tox21 HCT-116 p53 Agonism Beta-lactamase Assay, Ratio, Phase 3 (AID 2283596; active = hit-call score of the fitted dose curve at least 0.9, where 1 is the maximum)
Chain of Cellular tumor antigen p53 (Homo sapiens) (P04637 whole entry, looked up): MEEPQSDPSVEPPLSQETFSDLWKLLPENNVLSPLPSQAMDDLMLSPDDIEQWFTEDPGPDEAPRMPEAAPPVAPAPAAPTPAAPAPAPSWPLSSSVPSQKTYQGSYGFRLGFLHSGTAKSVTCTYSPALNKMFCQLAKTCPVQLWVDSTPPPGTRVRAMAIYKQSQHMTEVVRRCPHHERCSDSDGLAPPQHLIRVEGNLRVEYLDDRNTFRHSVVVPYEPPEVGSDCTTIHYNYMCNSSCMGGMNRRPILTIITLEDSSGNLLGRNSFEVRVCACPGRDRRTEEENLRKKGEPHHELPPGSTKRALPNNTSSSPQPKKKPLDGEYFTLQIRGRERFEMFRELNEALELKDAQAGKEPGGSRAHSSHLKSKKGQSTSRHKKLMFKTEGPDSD
Method in brief: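 HCT116 p53-bla cells (4000/well) given compound in DMSO (217-fold dilution) after 5 h, incubated 16 h at 37C. CCF4-AM substrate 2 h at room temperature; 460/530 nm emission ratio, gain fitted against DMSO.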

[15] = TOX21_p53_BLA_p4_viability: Viability Assessment in the Tox21 HCT-116 p53 Agonism Beta-lactamase Assay, Phase 4 (AID 2283597; active = hit-call score of the fitted dose curve at least 0.9, where 1 is the maximum;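 note: hits lower the luminescence signal meaning cytotoxicity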)
Method in brief: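 Compound exposure of HCT116 cells lasts 16 h at 37C, 5% CO2, with DMSO stocks diluted 217-fold. Cellular ATP is then quantified by CellTiter-Glo luminescence after 30 min at room temperature.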

[16] = biological target: Cellular tumor antigen p53 (Homo sapiens) (UniProt P04637); assay: TOX21_p53_BLA_p5_ratio: Tox21 HCT-116 p53 Agonism Beta-lactamase Assay, Ratio, Phase 5 (AID 2283599; active = hit-call score of the fitted dose curve at least 0.9, where 1 is the maximum)
Method in brief: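 HCT-116 p53-bla cells (4000/well) plated 5 h, dosed with compound (217-fold DMSO dilution) for 16 h at 37 C; CCF4-AM substrate 2 h at room temperature. Activity is the 460/530 nm emission ratio (405 nm excitation), fitted in gain-of-signal direction versus DMSO.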

[17] = TOX21_p53_BLA_p5_viability: Viability Assessment in the Tox21 HCT-116 p53 Agonism Beta-lactamase Assay, Phase 5 (AID 2283600; active = hit-call score of the fitted dose curve at least 0.9, where 1 is the maximum)
Method in brief: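 Counter-readout for cytotoxicity: ATP-dependent luminescence from CellTiter-Glo, read in the beta-lactamase wells after 30 min at RT, following a 16 h compound exposure at 37C.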

[18] = biological target: Cellular tumor antigen p53 (Homo sapiens) (UniProt P04637); assay: TOX21_p53_BLA_p2_ratio: Tox21 HCT-116 p53 Agonism Beta-lactamase Assay, Ratio, Phase 2 (AID 2283592; active = hit-call score of the fitted dose curve at least 0.9, where 1 is the maximum)
Method in brief: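 An inducible beta-lactamase reporter in HCT116 cells signals p53 pathway activation. After 16 h chemical exposure at 37C, cells load CCF4-AM substrate for 2 h at room temperature; activity is the cleaved/uncleaved emission ratio relative to DMSO.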

[19] = read-out: Transforming Growth Factor (TGFB1), TGFB1 (gene 7040); assay: LTEA_HepaRG_TGFB1: Life Technologies and Expression Analysis (LTEA) Assay for Transforming Growth Factor (TGFB1) Transporter using HepaRG (AID 2283533); conditions: mRNA level, 48 h; actives raise or lower the signal
Method in brief: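 Expression change of TGFB1 in human HepaRG cells is measured after a 48 h chemical exposure, up to 100 uM in 0.5% DMSO vehicle. Curves are fitted in both directions relative to the DMSO baseline.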

Measured: outcome

CCN(CC)c1ccccc1
not listed: [18] | [19]
inactive: all other assays above

O=[N+]([O-])c1ccccc1
not listed: [11] | [19]
inactive: all other assays above

CSC(C)(C)C=NO
not listed: [6] | [12] | [13] | [14] | [15] | [16] | [17] | [18]
inactive: all other assays above

O=C(O)C1C(C(=O)O)C2(Cl)C(Cl)=C(Cl)C1(Cl)C2(Cl)Cl (stereo not given)
not listed: [13] | [15] | [19]
inactive: all other assays above
